Test results from ChEMBL document CHEMBL2218924, “A broad activity screen in support of a chemogenomic map for kinase signalling research and drug discovery” (Biochem J, 2013).

Experiments:
[1] = biological target: T1, Testis-specific serine/threonine-protein kinase 1 (Homo sapiens) (UniProt Q9BXA7); conditions: at 1 µM
T1 sequence (whole entry): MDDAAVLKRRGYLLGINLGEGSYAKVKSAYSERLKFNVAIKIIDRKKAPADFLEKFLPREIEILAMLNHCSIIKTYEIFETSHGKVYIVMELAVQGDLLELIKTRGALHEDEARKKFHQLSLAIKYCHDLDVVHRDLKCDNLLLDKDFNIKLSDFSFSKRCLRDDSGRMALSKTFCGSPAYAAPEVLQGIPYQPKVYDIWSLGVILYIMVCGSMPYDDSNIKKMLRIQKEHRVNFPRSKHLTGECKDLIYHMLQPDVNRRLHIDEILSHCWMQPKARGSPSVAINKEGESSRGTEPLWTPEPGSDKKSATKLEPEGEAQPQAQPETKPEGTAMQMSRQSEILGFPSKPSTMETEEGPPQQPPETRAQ

[2] = biological target: T1, Testis-specific serine/threonine-protein kinase 1 (Homo sapiens); conditions: at 10 µM
[3] = biological target: T2, Tyrosine-protein kinase Tec (Homo sapiens) (UniProt P42680); conditions: at 1 µM
T2 sequence (whole entry): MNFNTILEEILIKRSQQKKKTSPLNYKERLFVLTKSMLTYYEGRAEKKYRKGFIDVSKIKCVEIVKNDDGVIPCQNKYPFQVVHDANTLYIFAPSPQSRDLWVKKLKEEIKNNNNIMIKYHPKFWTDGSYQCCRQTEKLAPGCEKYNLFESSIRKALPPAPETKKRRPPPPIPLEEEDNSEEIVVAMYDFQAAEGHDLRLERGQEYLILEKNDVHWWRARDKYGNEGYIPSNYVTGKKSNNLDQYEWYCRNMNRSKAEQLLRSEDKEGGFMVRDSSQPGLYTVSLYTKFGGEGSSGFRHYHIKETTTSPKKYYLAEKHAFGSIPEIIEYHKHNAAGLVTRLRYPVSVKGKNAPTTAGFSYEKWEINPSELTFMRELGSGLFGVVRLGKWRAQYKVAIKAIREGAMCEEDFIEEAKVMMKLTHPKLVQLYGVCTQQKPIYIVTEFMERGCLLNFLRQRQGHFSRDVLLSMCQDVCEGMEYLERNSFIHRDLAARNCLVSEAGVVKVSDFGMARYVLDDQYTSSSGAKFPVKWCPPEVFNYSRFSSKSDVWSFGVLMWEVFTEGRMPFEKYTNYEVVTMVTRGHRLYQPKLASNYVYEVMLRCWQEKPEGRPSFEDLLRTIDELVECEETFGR

[4] = biological target: T2, Tyrosine-protein kinase Tec (Homo sapiens); conditions: at 10 µM
[5] = biological target: Angiopoietin-1 receptor (Homo sapiens) (UniProt Q02763); conditions: at 1 µM
[6] = biological target: Angiopoietin-1 receptor (Homo sapiens) (UniProt Q02763); conditions: at 10 µM
[7] = biological target: High affinity nerve growth factor receptor (Homo sapiens) (UniProt P04629); conditions: at 1 µM
[8] = biological target: High affinity nerve growth factor receptor (Homo sapiens) (UniProt P04629); conditions: at 10 µM
[9] = biological target: BDNF/NT-3 growth factors receptor (Homo sapiens) (UniProt Q16620); conditions: at 1 µM
[10] = biological target: BDNF/NT-3 growth factors receptor (Homo sapiens) (UniProt Q16620); conditions: at 10 µM
[11] = biological target: T3, Tyrosine-protein kinase TXK (Homo sapiens) (UniProt P42681); conditions: at 1 µM
T3 sequence (whole entry): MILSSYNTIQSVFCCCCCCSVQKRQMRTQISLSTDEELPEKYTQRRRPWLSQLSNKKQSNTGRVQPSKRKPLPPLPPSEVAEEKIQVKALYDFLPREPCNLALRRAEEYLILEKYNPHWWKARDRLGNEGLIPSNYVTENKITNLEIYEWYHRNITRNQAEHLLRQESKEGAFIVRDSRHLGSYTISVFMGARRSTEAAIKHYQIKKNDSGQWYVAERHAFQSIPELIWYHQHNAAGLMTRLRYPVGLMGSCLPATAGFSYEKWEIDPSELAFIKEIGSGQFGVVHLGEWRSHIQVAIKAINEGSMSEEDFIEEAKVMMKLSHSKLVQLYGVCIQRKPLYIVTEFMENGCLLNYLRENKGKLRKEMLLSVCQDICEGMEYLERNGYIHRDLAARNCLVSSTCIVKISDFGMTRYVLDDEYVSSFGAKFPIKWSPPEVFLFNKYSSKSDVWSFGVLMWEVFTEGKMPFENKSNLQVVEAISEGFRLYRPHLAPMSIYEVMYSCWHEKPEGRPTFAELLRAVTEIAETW

[12] = biological target: T3, Tyrosine-protein kinase TXK (Homo sapiens); conditions: at 10 µM
[13] = biological target: T4, Serine/threonine-protein kinase ULK2 (Homo sapiens) (UniProt Q8IYT8); conditions: at 1 µM
T4 sequence (whole entry): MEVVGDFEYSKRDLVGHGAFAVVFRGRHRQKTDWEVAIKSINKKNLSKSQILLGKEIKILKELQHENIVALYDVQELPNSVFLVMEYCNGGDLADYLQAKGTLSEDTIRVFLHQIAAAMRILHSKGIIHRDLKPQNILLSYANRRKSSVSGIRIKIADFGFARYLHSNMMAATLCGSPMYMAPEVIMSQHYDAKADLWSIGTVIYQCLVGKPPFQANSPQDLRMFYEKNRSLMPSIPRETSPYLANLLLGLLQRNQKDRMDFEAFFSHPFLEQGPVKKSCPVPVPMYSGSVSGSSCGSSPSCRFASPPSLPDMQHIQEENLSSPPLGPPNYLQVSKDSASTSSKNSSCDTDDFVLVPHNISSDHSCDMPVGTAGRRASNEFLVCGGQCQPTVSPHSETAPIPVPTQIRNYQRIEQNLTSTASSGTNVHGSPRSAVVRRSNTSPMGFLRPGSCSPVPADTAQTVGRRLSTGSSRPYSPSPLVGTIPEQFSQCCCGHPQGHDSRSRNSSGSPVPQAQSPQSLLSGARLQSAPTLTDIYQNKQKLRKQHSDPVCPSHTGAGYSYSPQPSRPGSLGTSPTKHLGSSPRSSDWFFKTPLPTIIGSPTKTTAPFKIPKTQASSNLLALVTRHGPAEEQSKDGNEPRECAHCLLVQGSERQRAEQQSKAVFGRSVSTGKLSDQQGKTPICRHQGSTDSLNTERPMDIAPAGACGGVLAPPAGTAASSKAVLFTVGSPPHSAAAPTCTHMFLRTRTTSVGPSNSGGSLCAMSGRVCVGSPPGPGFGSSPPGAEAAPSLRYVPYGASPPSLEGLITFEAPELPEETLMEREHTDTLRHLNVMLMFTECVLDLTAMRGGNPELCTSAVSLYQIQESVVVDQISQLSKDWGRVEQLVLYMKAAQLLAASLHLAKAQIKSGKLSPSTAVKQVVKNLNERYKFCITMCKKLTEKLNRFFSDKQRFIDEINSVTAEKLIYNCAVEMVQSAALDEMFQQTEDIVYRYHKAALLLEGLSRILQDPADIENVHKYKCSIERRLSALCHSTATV

[14] = biological target: T4, Serine/threonine-protein kinase ULK2 (Homo sapiens); conditions: at 10 µM
[15] = biological target: T5, Serine/threonine-protein kinase ULK3 (Homo sapiens) (UniProt Q6PHR2); conditions: at 1 µM
T5 sequence (whole entry): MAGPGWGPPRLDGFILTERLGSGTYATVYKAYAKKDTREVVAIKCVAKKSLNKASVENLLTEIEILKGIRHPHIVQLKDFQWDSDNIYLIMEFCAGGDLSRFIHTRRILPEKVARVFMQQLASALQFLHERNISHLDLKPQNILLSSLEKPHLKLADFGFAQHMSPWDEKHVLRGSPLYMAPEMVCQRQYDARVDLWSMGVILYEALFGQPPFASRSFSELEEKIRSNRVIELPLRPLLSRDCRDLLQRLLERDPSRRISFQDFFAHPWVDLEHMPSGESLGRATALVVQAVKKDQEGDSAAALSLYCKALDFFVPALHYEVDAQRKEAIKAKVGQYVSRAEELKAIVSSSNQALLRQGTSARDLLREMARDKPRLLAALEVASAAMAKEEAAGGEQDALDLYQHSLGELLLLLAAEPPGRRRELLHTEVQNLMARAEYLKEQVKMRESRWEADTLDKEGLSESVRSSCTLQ

[16] = biological target: T5, Serine/threonine-protein kinase ULK3 (Homo sapiens); conditions: at 10 µM
[17] = biological target: Serine/threonine-protein kinase VRK2 (Homo sapiens) (UniProt Q86Y07); conditions: at 10 µM
[18] = biological target: Serine/threonine-protein kinase WNK2 (Homo sapiens) (UniProt Q9Y3S1); conditions: at 1 µM;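 also: residual WNK2 kinase activity expressed as percent of uninhibited control, assayed in MOPS buffer at pH 7.0 containing EDTA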
[19] = biological target: T6, Testis-specific serine/threonine-protein kinase 2 (Homo sapiens) (UniProt Q96PF2); conditions: at 10 µM
T6 sequence (whole entry): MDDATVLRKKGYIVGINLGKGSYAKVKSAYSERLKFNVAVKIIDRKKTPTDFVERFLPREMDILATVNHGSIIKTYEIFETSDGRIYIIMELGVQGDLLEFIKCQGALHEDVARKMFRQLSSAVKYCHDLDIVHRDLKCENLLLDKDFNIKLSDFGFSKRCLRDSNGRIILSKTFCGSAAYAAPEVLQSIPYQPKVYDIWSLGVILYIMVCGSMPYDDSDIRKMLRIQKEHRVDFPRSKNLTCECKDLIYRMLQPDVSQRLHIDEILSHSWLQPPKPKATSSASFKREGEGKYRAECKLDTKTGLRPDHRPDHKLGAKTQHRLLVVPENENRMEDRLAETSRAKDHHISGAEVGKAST

[20] = biological target: Serine/threonine-protein kinase VRK2 (Homo sapiens) (UniProt Q86Y07); conditions: at 1 µM

Chain of Angiopoietin-1 receptor (Homo sapiens) (Q02763 whole entry): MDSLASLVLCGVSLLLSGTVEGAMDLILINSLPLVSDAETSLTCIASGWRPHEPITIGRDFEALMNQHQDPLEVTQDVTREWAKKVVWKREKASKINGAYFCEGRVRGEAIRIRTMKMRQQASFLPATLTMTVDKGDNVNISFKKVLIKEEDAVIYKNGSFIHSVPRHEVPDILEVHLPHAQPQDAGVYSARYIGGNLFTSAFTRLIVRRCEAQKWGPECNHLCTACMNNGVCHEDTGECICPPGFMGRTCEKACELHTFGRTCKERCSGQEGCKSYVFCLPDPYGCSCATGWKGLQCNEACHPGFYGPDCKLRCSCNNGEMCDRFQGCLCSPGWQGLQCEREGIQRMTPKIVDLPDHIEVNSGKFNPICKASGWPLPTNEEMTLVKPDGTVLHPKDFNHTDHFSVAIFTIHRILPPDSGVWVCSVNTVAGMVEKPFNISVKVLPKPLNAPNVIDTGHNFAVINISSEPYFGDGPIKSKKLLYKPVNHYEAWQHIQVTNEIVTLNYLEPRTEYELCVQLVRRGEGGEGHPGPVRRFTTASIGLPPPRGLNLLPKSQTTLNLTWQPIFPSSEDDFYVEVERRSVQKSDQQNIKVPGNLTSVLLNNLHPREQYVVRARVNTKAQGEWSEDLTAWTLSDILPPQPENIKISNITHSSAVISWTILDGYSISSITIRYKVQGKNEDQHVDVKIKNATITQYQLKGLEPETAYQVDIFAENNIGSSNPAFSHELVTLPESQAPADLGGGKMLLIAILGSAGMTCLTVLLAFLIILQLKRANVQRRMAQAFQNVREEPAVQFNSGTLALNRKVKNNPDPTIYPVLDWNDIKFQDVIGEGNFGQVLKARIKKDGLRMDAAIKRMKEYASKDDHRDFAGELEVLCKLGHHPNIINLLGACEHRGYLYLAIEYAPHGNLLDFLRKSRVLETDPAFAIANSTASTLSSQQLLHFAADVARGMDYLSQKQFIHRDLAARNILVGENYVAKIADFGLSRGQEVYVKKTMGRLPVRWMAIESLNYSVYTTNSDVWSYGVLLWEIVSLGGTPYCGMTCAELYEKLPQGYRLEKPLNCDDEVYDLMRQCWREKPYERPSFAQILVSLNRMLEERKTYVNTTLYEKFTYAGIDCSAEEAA
Chain of BDNF/NT-3 growth factors receptor (Homo sapiens) (Q16620 32-822 limits assumed): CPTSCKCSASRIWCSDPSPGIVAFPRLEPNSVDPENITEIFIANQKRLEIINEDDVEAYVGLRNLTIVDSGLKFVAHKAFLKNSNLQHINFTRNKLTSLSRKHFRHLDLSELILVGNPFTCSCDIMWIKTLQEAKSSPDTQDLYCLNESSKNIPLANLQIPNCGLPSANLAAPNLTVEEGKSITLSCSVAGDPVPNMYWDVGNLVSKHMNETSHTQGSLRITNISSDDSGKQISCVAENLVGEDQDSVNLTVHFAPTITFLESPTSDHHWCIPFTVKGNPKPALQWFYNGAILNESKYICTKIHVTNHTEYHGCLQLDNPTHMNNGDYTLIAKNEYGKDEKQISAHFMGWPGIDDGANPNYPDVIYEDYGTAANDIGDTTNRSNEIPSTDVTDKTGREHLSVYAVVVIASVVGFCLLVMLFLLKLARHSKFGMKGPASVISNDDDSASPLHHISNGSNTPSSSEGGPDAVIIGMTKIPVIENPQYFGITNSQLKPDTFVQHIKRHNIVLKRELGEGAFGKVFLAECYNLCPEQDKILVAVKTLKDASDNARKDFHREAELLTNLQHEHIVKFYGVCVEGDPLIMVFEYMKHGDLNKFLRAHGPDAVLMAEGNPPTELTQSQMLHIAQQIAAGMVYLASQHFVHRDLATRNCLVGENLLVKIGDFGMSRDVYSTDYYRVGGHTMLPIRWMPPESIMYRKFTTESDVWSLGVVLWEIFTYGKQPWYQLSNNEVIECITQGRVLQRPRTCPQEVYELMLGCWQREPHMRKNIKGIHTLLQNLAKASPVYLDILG
Chain of Serine/threonine-protein kinase WNK2 (Homo sapiens) (Q9Y3S1 whole entry): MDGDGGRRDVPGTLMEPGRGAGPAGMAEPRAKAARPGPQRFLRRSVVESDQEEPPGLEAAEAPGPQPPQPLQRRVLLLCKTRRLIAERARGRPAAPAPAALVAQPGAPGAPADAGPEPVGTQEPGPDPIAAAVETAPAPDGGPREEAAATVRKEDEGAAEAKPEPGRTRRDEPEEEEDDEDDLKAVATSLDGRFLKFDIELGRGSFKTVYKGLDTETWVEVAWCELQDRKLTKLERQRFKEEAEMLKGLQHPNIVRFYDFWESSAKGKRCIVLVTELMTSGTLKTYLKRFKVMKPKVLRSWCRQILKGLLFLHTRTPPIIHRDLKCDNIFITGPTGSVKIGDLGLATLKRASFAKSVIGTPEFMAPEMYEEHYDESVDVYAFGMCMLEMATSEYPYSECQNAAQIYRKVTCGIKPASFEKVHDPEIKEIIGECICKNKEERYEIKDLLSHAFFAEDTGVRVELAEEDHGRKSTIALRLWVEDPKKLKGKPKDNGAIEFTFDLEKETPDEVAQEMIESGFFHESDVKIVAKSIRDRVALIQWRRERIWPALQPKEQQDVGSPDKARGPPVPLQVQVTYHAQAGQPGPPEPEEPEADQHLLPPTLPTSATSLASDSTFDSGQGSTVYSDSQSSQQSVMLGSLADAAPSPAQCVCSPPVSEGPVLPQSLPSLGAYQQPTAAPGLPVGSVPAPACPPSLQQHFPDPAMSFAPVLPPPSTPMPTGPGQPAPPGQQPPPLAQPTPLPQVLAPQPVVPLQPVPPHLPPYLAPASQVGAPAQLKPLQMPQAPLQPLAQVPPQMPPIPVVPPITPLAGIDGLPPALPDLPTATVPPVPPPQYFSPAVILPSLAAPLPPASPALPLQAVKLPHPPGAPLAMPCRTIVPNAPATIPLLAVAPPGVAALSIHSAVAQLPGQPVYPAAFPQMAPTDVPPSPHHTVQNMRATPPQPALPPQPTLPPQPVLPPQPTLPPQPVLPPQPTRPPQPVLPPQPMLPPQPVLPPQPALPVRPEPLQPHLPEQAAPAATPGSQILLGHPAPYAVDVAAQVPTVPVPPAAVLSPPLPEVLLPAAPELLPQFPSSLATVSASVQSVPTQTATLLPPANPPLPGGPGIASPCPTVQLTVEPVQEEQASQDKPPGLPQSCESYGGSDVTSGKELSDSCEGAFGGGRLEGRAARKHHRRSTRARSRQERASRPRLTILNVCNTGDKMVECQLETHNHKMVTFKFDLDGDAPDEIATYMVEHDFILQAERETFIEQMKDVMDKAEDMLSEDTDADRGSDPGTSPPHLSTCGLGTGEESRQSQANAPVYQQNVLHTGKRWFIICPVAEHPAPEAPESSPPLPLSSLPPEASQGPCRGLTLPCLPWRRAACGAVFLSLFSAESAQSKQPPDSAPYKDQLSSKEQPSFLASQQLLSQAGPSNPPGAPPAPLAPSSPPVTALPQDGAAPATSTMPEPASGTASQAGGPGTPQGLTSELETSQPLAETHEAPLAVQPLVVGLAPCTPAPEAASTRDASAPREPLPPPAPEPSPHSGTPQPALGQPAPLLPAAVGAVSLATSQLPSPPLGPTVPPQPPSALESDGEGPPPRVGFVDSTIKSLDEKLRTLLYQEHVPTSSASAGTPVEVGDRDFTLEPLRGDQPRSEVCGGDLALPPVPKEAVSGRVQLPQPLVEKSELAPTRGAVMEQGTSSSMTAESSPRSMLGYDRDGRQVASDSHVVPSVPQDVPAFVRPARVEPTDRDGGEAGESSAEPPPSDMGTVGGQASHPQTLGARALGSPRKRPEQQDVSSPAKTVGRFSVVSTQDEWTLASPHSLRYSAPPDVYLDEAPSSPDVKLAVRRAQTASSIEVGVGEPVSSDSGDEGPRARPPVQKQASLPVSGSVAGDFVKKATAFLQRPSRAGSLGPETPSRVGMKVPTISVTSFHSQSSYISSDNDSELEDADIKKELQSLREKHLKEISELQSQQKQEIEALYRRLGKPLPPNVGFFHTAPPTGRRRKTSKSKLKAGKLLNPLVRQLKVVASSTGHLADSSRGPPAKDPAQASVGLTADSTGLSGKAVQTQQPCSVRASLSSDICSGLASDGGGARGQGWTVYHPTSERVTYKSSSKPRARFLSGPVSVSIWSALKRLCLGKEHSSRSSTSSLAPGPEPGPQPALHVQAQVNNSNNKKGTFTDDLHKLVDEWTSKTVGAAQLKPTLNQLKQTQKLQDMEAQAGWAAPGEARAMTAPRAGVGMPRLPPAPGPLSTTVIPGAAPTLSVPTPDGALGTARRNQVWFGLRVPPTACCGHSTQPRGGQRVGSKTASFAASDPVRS
Chain of High affinity nerve growth factor receptor (Homo sapiens) (P04629 33-796 limits assumed): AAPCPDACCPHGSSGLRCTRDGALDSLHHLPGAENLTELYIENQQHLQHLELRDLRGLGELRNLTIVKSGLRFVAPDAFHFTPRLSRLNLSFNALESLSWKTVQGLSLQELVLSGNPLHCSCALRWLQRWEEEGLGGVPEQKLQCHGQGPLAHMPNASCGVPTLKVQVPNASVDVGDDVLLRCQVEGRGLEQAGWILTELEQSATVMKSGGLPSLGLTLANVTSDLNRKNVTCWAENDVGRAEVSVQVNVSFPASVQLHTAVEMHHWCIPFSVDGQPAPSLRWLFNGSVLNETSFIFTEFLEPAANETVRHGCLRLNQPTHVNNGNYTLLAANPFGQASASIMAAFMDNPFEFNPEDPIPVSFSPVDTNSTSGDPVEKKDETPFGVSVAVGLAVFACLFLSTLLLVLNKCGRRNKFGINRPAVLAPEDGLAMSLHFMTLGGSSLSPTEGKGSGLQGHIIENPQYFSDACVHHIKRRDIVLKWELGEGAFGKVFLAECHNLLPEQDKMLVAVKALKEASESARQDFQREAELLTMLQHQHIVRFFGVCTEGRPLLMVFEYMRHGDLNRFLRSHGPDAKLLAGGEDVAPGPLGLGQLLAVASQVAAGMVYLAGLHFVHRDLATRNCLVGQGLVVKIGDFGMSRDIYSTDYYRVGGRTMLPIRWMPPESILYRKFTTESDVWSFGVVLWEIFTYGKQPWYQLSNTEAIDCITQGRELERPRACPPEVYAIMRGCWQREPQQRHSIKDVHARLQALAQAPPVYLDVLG

Structure (SMILES) | residual activity [1] [%] | residual activity [2] [%] | residual activity [3] [%] | residual activity [4] [%] | residual activity [5] [%] | residual activity [6] [%] | residual activity [7] [%] | residual activity [8] [%] | residual activity [9] [%] | residual activity [10] [%] | residual activity [11] [%] | residual activity [12] [%] | residual activity [13] [%] | residual activity [14] [%] | residual activity [15] [%] | residual activity [16] [%] | residual activity [17] [%] | residual activity [18] | residual activity [19] [%] | residual activity [20]
CN(C)S(=O)(=O)c1ccc2c(c1)/C(=C/c1cc3c([nH]1)CCCC3)C(=O)N2 | 91 | 73 | 86 | 80 | 45 | 51 | -2 | -1 | 4 | 1 | 92 | 90 | 38 | 13 | 11 | 6 | 91 | 94% (inactive) | – | –
Nc1n[nH]c2nc3ccccc3nc12 | 85 | 87 | 81 | 86 | – | – | 86 | 67 | 84 | 85 | 87 | 76 | – | 92 | 87 | 84 | 86 | – | 71 | 99% (inactive)
NC(=O)Nc1sc(-c2ccc(F)cc2)cc1C(N)=O | 62 | 27 | – | – | 82 | 21 | – | – | 27 | 2 | – | – | 86 | 36 | 69 | 24 | 52 | – | 54 | 95% (inactive)
NCCNc1ncc(C(N)=O)c(Nc2cccc(C(F)(F)F)c2)n1 | 56 | 10 | – | – | 100 | 49 | – | – | 47 | 29 | – | 61 | – | – | 82 | 24 | 43 | 111% (inactive) | – | –
CCCC(=O)Oc1ccc2[nH]c(C(=O)c3cc4ccccc4[nH]3)cc2c1 | 93 | 82 | 85 | 94 | 78 | 49 | 87 | 87 | – | 13 | 102 | 82 | 103 | 97 | 105 | 85 | 84 | – | 96 | 105% (inactive)
CCCCc1c(-c2ccc(OC)cc2)[nH]c2nccnc12 | 63 | 81 | 51 | 11 | 105 | 82 | 61 | 57 | 70 | 76 | 53 | 55 | – | – | 68 | 69 | 100 | 105% (inactive) | – | 105% (inactive)
CC(C)N(CCC(=O)c1ccc2ccccc2c1)Cc1ccccc1 | 81 | 78 | – | 73 | – | – | – | – | – | – | – | 42 | – | – | – | 86 | 86 | – | – | 100% (inactive)
O=S(=O)(NCCNC/C=C/c1ccc(Br)cc1)c1cccc2cnccc12 | 100 | 67 | – | – | – | 69 | – | 78 | – | – | 74 | 61 | – | – | – | – | – | – | – | –
O=C1C(Cl)=C(N2C(=O)CCC2=O)C(=O)c2ccccc21 | 101 | 79 | 90 | 79 | – | 71 | 89 | 68 | 85 | 93 | 76 | 87 | – | – | 87 | 97 | 98 | 89% (inactive) | 80 | 93% (inactive)
COc1cc2c(cc1OC)-c1n[nH]c(Nc3cccc(F)c3)c1C2 | 77 | 68 | 63 | 18 | – | 74 | 69 | 6 | 56 | 31 | 64 | 20 | – | – | 98 | 72 | – | 78% (inactive) | – | –
CC(C)c1nn(-c2c(Cl)cccc2Cl)c2nc(Cc3ccc(OCCO)cc3)[nH]c(=O)c12 | 91 | 94 | 90 | 85 | – | 86 | 87 | 74 | – | 79 | 96 | 99 | 81 | 49 | 84 | 45 | 96 | 108% (inactive) | 79 | 100% (inactive)
CC(C)(C)c1nc2c3ccc(F)cc3c3c(=O)[nH]ccc3c2[nH]1 | 42 | 60 | – | – | 78 | 64 | 3 | 6 | 71 | -2 | 63 | 57 | 26 | 25 | 56 | 13 | – | – | – | –
O=C1Nc2ccc(Cl)cc2/C1=C/c1cc(Cl)c(O)c(Cl)c1 | 95 | 78 | 89 | 70 | 75 | 51 | -1 | 2 | 38 | 3 | 93 | 80 | – | – | 89 | 47 | 92 | – | 57 | 110% (inactive)
O=C(NC(NC(=S)Nc1ccc(F)c([N+](=O)[O-])c1)C(Cl)(Cl)Cl)C(c1ccccc1)c1ccccc1 (centres undefined) | 87 | 103 | 102 | 62 | – | 82 | 87 | 52 | 91 | 89 | 82 | 76 | 96 | – | 97 | 98 | 95 | – | 101 | –
COc1ccc(Cl)cc1NC(=O)Nc1cc(C)nc2ccccc12 | 95 | 87 | 93 | 55 | – | – | 100 | 60 | – | – | – | 60 | – | 85 | – | 96 | 94 | – | 88 | 98% (inactive)
